# Results reported in PubChem BioAssay AID504635 (The Scripps Research Institute Molecular Screening Center, 2011).
# The list shows a part of the results. Unmarked numbers belong to inactive results. Rule as the data show it: active = inhibition above about 18%; inactive = the rest.
# Target: Troponin I, cardiac muscle (Homo sapiens) + Troponin T, cardiac muscle (Homo sapiens) + Troponin C, slow skeletal and cardiac muscles (Homo sapiens) (UniProt P19429+P45379+P63316)
# Experiment: calcium desensitizers of cardiac thin filaments – biochemical, fluorescence readout, confirmation (AID 504635)
# Conditions: reconstituted cardiac thin filaments, calcium sensitivity fluorescence; at 7.15 µM; stronger effect = higher value
structure (smiles),measurement,value
COC1=C[C@@H]2[C@@H]3Cc4ccc(OC)c(O)c4[C@]2(CCN3C)CC1=O,inhibition,-1.97%
